These results are taken from PubChem BioAssay (NCI).

About 83,000 compounds went through this panel and 20% of them were active in at least one assay; those are over-represented in the sample as a whole.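 A percent growth of 40 corresponds to 60% growth inhibition; 0 means no net growth; -100 means all cells died. Active threshold: below 10.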 Unmarked numbers belong to inactive results. The source made the active and inactive calls.

Holding throughout (test): NCI-60 one-dose screen, 48 h (100 = growth as untreated, 0 = no growth, -100 = all killed)
Common to all, as to conditions: 10 µM unless noted

In assay [1] the test system is SN12C renal.
Assay [2] has as its system UO-31 renal.
For assay [3], the system named is TK-10 renal.
In assay [4] the test system is ACHN renal.
Assay [5] concerns A498 renal.
The test system of assay [6] is CCRF-CEM leukemia.
For assay [7], the system named is MOLT-4 leukemia.
The test system of assay [8] is CAKI-1 renal.
In assay [9] the test system is SR leukemia.

For the molecule `COc1ccc(-n2c(C(O)c3ccccc3)n[nH]c2=S)cc1` (centres undefined), the growth in assay [1] is 88.2%; in assay [2] it was 79.6%; in assay [3], 101%; in assay [4] it was 95.5%; in assay [5] it was 103%; in [6], 98.4%. The growth in assay [7] was 83.4%.
`c1ccc(CNc2nc(Nc3ccccc3)nc3ccccc23)cc1`: the growth was 71.3% in assay [1]; 80.7% in assay [2]; 19.3% in [3]; 40.4% in [8]; 37.4% in [5]; 69.5% in assay [6]. Further, the growth in [7] was 80.3%; in [9] it was 20%.
With `CCOC(=O)C1(C(=O)OCC)N=C(c2ccccc2)C=C1c1ccccc1`, the growth in assay [1] is 89.8%; in assay [2], 76%; in assay [3], 112%; in assay [4], 87.7%; in assay [8], 83.1%; in [5], 84.4%. For the same molecule, the growth in assay [6] was 77.5%; in assay [7] it was 81.1%; in [9] it was 69.7%.
For `COc1ccc(CSc2nnc(SCC(=O)Nc3ccc(Cl)cc3)s2)cc1`, the growth in assay [1] was 68.5%; in assay [2], 52.8%; in assay [4], 59.9%; in [8] it was 38%; in assay [5], 85.6%; in [6], 53.3%. In addition, the growth in assay [7] is 58%; in assay [9] it was 86.1%.
For `Nc1ccc(-c2nc3cc(Oc4ccc(Oc5ccc6[nH]c(-c7ccc(N)cc7)nc6c5)cc4)ccc3[nH]2)cc1`, the growth in assay [1] is 90.4%; in assay [2], 97.7%; in assay [3], 112%; in assay [4] it was 101%; in assay [8], 120%; in assay [5], 91.5%. The growth in [6] is 100%; in assay [7], 96.8%; in assay [9] it was 91.9%.
On to `O=S1(=O)CCN(Cc2ccccc2)CC1`, for which the growth in [1] was 101%; in assay [2], 103%; in assay [3], 94.3%; in assay [8], 89.1%; in assay [5] it was 75.9%; in assay [6] it was 98.1%. For the same molecule, the growth is 105% in assay [7] and 87.3% in assay [9].
For the molecule `COc1ccc(-c2nc(N3CCN(C(=O)C4CCCCC4)CC3)c3c4c(sc3n2)CCCC4)cc1`, the growth in assay [1] is 77.2%; in assay [2] it was -7.01% (active); in [3], -40.1% (active); in assay [8] it was -12.1% (active); in assay [5] it was 57.1%; in [6], 5.79% (active). For the same molecule, the results for the growth in assay [7] and in assay [9] were 1.83% (active) and -33.2% (active), respectively.
In the case of `O=C(/C=C/c1ccccn1)c1ccc(OCc2nnc(-c3ccc(Cl)cc3)o2)cc1`, the growth in assay [1] is 33.2%; in assay [2], -90.1% (active); in [3] it was 16.6%; in assay [4], 27.3%; in [8] it was -25.7% (active); in assay [5], 88.3%. The growth in assay [7] is 17.2%.
Regarding `CN(C)c1ccc(N=Cc2ccc(N3CCOCC3)cc2)cc1`, the growth in [1] is 79%; in [2], 71.4%; in [3], 116%; in [8], 86.6%; in [5], 91.7%; in assay [6] it was 58.8%. Moreover, the growth is 65.2% in assay [7] and 75.6% in [9].
`CCOC(=O)C1=C(C)N=c2s/c(=C\c3cc(Cl)ccc3O)c(=O)n2C1c1ccc(OC)cc1` (centres undefined): the growth in assay [1] is 93.8%; in [2], 58.8%; in assay [4], 99.4%; in assay [8], 96.5%; in [5], 76.1%; in [6], 85.3%. Further, the growth in [7] is 96.4%; in assay [9] it was 86%.
`O=C(NC(=S)Nc1cccc(NC(=S)NC(=O)c2ccccc2)c1)c1ccccc1`: the growth in assay [1] is 61.9%; in assay [2], 84.6%; in assay [3], 75.8%; in assay [5], 104%; in assay [7] it was 103%; in assay [9] it was 79.8%.
As for `COc1ccc(C)c2sc(N(Cc3cccnc3)C(=O)c3ccc(C#N)cc3)nc12`, the growth was 7.62% (active) in [1]; -50.8% (active) in [2]; 18% in assay [3]; 5.85% (active) in assay [4]; -33.1% (active) in assay [8]; 2.59% (active) in assay [5]. Further, the growth in [6] is 8.67% (active); in assay [7], 3.94% (active); in assay [9], 8.52% (active).
As to `CCCCNc1nc(NC(C)(C)C)nc(NC(C)(C)C)n1`, the growth in [1] was 56.1%; in assay [2], 37.4%; in assay [3] it was 55.9%; in assay [8], 51.3%; in assay [5] it was 45.4%; in assay [6] it was 42.4%. The growth in assay [7] is 39.1%; in [9], 33.6%.
With `C=C(C)CCC(C)N1CCC(N2CCC(C(=O)NCCc3ccccc3)CC2)CC1` (centres undefined), the growth is 57.5% in [1]; 78.2% in assay [2]; 72.1% in assay [4]; 89.1% in [8]; 72% in [5]; 45.5% in assay [6]. For the same molecule, the values for the growth in assay [7] and in [9] were 42.9% and 4.33% (active), respectively.
For the molecule `CCOc1cccc(/C=N\Nc2nc(=O)cc(C(=O)OC)s2)c1O`, the growth in [1] was 59.1%; in [2] it was 49.7%; in assay [4], 68.8%; in assay [8] it was 65.9%; in assay [5], 87.2%; in assay [6] it was 38.4%. For the same molecule, the growth in assay [7] is 53.6%; in assay [9], 50.7%.
Consider `CC(=O)SC1CC(=O)C=C2CCC3C4CCC(=O)OC4(C)CCC3C21C` (centres undefined), for which the growth is 87% in assay [2]; 93.8% in assay [3]; 106% in assay [4]; 101% in [5]; 101% in assay [6]; 105% in assay [7]. Besides, the growth in assay [9] was 111%.
Regarding `CCC1=C[C@@H]2CN(C1)Cc1c([nH]c3ccccc13)[C@@](C(=O)OC)(c1cc3c(cc1OC)N(C)[C@H]1[C@@](O)(C(=O)OC)[C@H](OC(C)=O)[C@]4(CC)[C@@H]5C[C@@H]5CN5CC[C@]31[C@@H]54)C2`, the growth in assay [1] is 19.3%; in assay [2], 3.11% (active); in assay [8], 24.9%; in assay [5] it was -24.5% (active); in assay [6], 1.97% (active); in [7], -3.35% (active). For the same molecule, the growth in [9] is -19.3% (active).
Consider `CN1CCN(c2nc(Nc3ccc(O)cc3)nc3ccccc23)CC1`, for which the growth in [1] is 63.8%; in assay [2], 57.3%; in assay [3], 71.9%; in assay [4], 49.5%; in assay [5], 85.2%; in [6], 93.4%. In addition, the growth in [7] is 98.4%; in [9] it was 87%.
Consider `Cc1ccc2cc3c(N)c4c(C)ccc(C)c4nc3nc2c1`, for which the growth in assay [1] is 63.9%; in assay [2], 10.4%; in assay [4] it was 60.8%; in assay [8], 7.98% (active); in assay [5] it was 41.9%; in assay [6] it was 39.6%. Besides, the growth is 44.8% in assay [7] and -9.96% (active) in assay [9].
For the molecule `O=[N+]([O-])c1cc2c(ccc3occc32)o1`, the growth in [1] is 32.4%; in assay [2], 23.4%; in assay [4] it was 4.13% (active); in assay [8], -19.7% (active); in assay [5], -5.92% (active); in assay [6], 9.79% (active). Moreover, the growth was 17.1% in [7] and 10.9% in [9].
Regarding `CCCCCCCCCCOC(=O)c1ccccc1C(=O)OCCCC`, the growth in assay [2] is 81.3%; in assay [3], 108%; in assay [4], 109%; in assay [5], 121%; in assay [6], 103%; in [7], 95.4%. Also, the growth in [9] was 100%.
Regarding `O=C(CSc1ccc2nnc(-c3cccc(F)c3)n2n1)Nc1ccc2c(c1)OCO2`, the growth in assay [1] is 80.5%; in assay [2] it was 70.4%; in [4] it was 87.9%; in assay [8] it was 84.1%; in assay [5], 104%; in [6], 32.5%. In addition, the values for the growth in assay [7] and in assay [9] were 62.1% and 56.3%, respectively.
As for `COc1cc(C#N)cc2[nH]c(=O)oc12`, the growth in assay [1] is 115%; in assay [2], 85.6%; in [3], 103%; in [8] it was 91.8%; in assay [5] it was 82.5%; in assay [6] it was 109%. The growth in assay [7] was 123%; in assay [9], 120%.
On to `CN(C)CCCNCc1ccc(-c2ccc(F)c(Cl)c2)o1`, for which the growth in assay [1] is 60.2%; in assay [2], 16.7%; in assay [4], 30.1%; in assay [8], 37.5%; in assay [5] it was 78.2%; in [6] it was 1.99% (active). In addition, the growth is -4.5% (active) in [7] and -22.9% (active) in [9].
Regarding `COc1cc(OC)cc(N2C(=O)N(Cc3ccc(C(C)(C)C)cc3)c3ccccc3S2(=O)=O)c1`, the growth in [1] is 86.1%; in assay [2] it was 54%; in assay [3], 97.8%; in assay [4], 81.2%; in [5] it was 98.6%; in assay [6], 84.7%. For the same molecule, the figures for the growth in assay [7] and in assay [9] were 93.3% and 41.8%, respectively.
Consider `CSc1nc2c(c(=O)[nH]1)N=C1c3ccccc3C(=O)C1C(c1ccccc1)N2` (centres undefined), for which the growth in assay [1] is 68.7%; in [2], 70%; in assay [3], 67.8%; in assay [4], 48.7%; in [5], 45.3%; in assay [6], 29%. In addition, the growth is 20% in assay [7] and -35.6% (active) in assay [9].
